Assay results taken from the supplement of paper PMC3334620.
Over roughly 33,000 sequences, “E-score (-0.5 to 0.5)” has its median near -0.053; the highest 2% begin near 0.37. What follows is part of a selection rich in the highest values, with near analogues and random picks from the rest.

Target: Hap1 (UniProt P0CE41)
Experiment: PBM E-score (8-mer binding enrichment) (E-score (-0.5 to 0.5)); higher = stronger / more preferred TF binding
Conditions: protein concentration: 200 nM; construct: GST-DNA-binding domain
Experimental: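 Universal 'all 10-mer' protein binding microarrays (Agilent AMADID 015681) probed with GST-tagged S. cerevisiae TFs (full-length or DBD) made by in vitro transcription/translation (PURExpress), about 100-200 nM. Bound TF was detected with fluorescent anti-GST. Each ungapped 8-mer (which stands for itself and its reverse complement) is scored by the PBM enrichment score (E-score), a modified Wilcoxon-Mann-Whitney statistic from -0.5 to +0.5, computed with the Universal PBM Analysis Suite. Scale: above 0.35 generally sequence-specific binding.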

Sequence of UniProt P0CE41 (P0CE41 whole entry): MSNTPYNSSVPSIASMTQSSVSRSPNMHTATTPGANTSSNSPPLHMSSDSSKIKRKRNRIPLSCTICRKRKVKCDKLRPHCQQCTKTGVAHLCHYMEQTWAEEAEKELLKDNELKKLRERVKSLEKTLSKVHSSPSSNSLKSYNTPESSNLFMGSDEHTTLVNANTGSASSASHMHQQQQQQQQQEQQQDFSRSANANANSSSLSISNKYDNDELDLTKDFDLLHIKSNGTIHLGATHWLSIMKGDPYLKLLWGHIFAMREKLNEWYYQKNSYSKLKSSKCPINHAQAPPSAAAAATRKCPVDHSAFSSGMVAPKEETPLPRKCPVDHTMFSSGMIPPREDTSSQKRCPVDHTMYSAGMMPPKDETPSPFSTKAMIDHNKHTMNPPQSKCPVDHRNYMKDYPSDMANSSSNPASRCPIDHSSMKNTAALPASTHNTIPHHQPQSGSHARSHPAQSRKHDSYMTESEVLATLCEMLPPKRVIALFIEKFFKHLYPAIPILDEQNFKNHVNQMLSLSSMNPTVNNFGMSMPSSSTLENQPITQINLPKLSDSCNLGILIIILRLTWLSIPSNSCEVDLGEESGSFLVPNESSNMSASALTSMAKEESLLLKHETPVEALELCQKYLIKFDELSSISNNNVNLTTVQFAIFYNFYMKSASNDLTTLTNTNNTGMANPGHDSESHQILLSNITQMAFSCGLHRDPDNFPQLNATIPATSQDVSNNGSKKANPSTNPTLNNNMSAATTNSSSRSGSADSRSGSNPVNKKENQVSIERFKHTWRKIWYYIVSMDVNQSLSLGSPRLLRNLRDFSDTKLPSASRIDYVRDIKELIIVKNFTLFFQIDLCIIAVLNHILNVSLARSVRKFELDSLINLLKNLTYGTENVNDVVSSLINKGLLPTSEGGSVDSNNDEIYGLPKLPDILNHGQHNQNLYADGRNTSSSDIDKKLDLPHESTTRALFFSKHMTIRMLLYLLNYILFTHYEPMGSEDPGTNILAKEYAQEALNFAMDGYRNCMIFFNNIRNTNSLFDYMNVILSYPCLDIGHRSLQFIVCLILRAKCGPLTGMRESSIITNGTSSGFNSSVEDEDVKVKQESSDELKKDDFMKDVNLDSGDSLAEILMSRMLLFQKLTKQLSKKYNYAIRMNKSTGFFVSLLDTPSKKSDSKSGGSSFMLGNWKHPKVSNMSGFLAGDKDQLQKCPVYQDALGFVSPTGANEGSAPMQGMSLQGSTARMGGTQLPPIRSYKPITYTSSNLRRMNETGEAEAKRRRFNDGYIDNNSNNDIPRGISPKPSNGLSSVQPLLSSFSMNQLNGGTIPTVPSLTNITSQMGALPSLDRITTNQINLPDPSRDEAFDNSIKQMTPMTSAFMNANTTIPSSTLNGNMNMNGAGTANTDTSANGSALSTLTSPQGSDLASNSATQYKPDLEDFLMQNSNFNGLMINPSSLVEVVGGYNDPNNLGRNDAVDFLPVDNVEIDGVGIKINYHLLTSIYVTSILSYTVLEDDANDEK

Row | Sequence | PBM E-score
1 | GATGCGAA | -0.0227
2 | CCAAATTC | -0.0397
3 | TCTGTGAA | -0.101
4 | GACCAACA | 0.0331
5 | AGCTTAGA | -0.00759
6 | CTCGCAAC | -0.237
7 | AGTTTCCA | -0.133
8 | CTATCGCC | 0.102
9 | CGGACCCG | 0.387
10 | AGGCCGAC | 0.32
11 | ACGGACAA | 0.335
12 | ACATCCTG | -0.0661
13 | CCCTCAAG | -0.233
14 | GCCGCCGA | 0.26
15 | GCATCGGA | 0.383
16 | CCGCCGGA | 0.402
17 | ACCGGACA | 0.411
18 | AGGAGTTA | 0.292
19 | ACGGGCCC | 0.214
20 | CCATCAAA | -0.17
21 | CCTTCAAG | -0.253
22 | AGTAGTGA | -0.1
23 | AAACACCT | -0.0632
24 | ATGAGTCC | 0.0718
25 | CTGGACAA | -0.215

Row | Sequence | PBM E-score
26 | ACTTCCGA | 0.31
27 | TGGAAACA | -0.0875
28 | TCCGATAA | 0.45
29 | ATATCCTC | 0.0211
30 | ACCCGAAT | 0.314
31 | ATTTACCC | 0.0884
32 | TCGGAAAA | 0.402
33 | TATCAGCA | 0.0209
34 | ACGATACC | 0.179
35 | CACCGGTC | 0.227
36 | AACGTCCA | -0.0731
37 | GCCGTCCA | 0.0557
38 | GGTCCGAC | 0.392
39 | CCGTCGGA | 0.335
40 | AAGATGGG | -0.126
41 | CTGATATC | 0.26
42 | AAGGCCGA | 0.435
43 | CATTACCG | 0.198
44 | TCGGCCAA | 0.256
45 | GGGGCGAA | 0.127
46 | CGGACGGC | 0.327
47 | TCTATGAA | -0.115
48 | ACTTCTAC | -0.119
49 | GGGGCGCA | -0.255
50 | AGGGCTTA | -0.203

Row | Sequence | PBM E-score
51 | TCTCCGAA | 0.429
52 | ACGCCGGC | 0.405
53 | CAGGAAAA | -0.0124
54 | GGTGATAC | 0.14
55 | AGCCGGTC | 0.0184
56 | TACGGAAA | 0.316
57 | CAGCTTCC | 0.00993
58 | ATCACCGG | 0.382
59 | GCGTCACC | -0.0889
60 | CAGAACAA | -0.101
61 | CACTGACG | -0.147
62 | ATTGAACC | -0.0801
63 | CGGGCGTA | 0.395
64 | ACCATGAG | -0.129
65 | AGTCAGAT | -0.212
66 | ACCGGAGA | 0.43
67 | GTAACGGA | 0.401
68 | ACGCCGGA | 0.381
69 | ATAACTCC | 0.4
70 | ACCGAACA | 0.265
71 | CATTCCGG | 0.322
72 | CCCCTCCC | -0.00587
73 | GGACTTAA | 0.443
74 | CGGAAGTA | 0.38
75 | CCCGATAC | 0.432

Row | Sequence | PBM E-score
76 | AACTCCCT | -0.0179
77 | CAGGACAA | 0.0261
78 | TGTCCACA | -0.159
79 | ATATCCGG | 0.452
80 | ATTCCCCG | 0.286
81 | CCTATCAA | -0.119
82 | GAACGCAA | -0.0397
83 | GGCCGGGA | 0.336
84 | CAGATCCC | 0.0493
85 | CGGGGTGA | 0.214
86 | ATGCGCGA | 0.188
87 | AACTCGGC | 0.316
88 | ACTCCCAT | -0.176
89 | CCGATACA | 0.43
90 | AGTTTTTA | -0.141
91 | GCCTTAGA | -0.04
92 | ATCTCGGC | 0.379
93 | GTCGCCGA | 0.246
94 | AGCCGAAC | 0.227
95 | CCTCCGCG | 0.198
96 | AATATCGG | 0.443
97 | CAGCTCCG | 0.299
98 | AGCCGGGC | 0.173
99 | ACCAAGCG | 0.0447
100 | ACATCCAT | -0.093

Row | Sequence | PBM E-score
101 | ATGACCGC | 0.197
102 | GCCCGGGC | 0.434
103 | ACCGGAGC | 0.409
104 | AATTCCTG | -0.0671
105 | ATAGCCGA | 0.372
106 | ATCCGATC | 0.326
107 | AAACAGCC | -0.0624
108 | TCGACCGA | 0.393
109 | ACGGAACA | 0.241
110 | GACCTCTC | 0.0308
111 | AAACTGCC | -0.0803
112 | CTCCGATC | 0.311
113 | AAACCCGC | 0.335
114 | ACCCGATG | 0.3
115 | ACCGGTAC | 0.334
116 | TATTTGGA | -0.215
117 | ATAGAGGA | -0.186
118 | AATCGCCG | 0.395
119 | AACTGCCA | -0.186
120 | GAACCATA | -0.0291
121 | CTCACACC | -0.15
122 | AGTTCCGC | 0.278
123 | GCCGGATA | 0.426
124 | CGAATTAC | 0.15
125 | ATCGGAAT | 0.363

Row | Sequence | PBM E-score
126 | CGCCGGCG | 0.422
127 | ACTAGACA | -0.0952
128 | CAGCAGTA | -0.352
129 | CATGCCGG | 0.298
130 | TCACCGGA | 0.373
131 | AATCGGGA | 0.159
132 | CTGGACGA | -0.158
133 | ATCCGTAC | 0.147
134 | CTAGAGAA | -0.207
135 | GCCCTCGC | -0.0401
136 | CTACGCCC | 0.0263
137 | AAGCCTCA | -0.136
138 | TACGGAGA | 0.326
139 | CGGCTCTC | 0.0925
140 | GAGTGTGA | -0.176
141 | ACGGAAAC | 0.287
142 | AGCGGAAC | 0.243
143 | ACAGGTTC | -0.216
144 | CCAAGCTA | -0.112
145 | CCGGTTAC | 0.279
146 | GGCCTCTA | -0.34
147 | CACCGGAG | 0.341
148 | ATACCGTC | 0.0985
149 | ACTCCGGA | 0.461
150 | CTAAAACC | 0.291

Row | Sequence | PBM E-score
151 | ATCCGACA | 0.305
152 | ACCGACCG | 0.314
153 | GTTTCGTA | 0.11
154 | GAATCCGA | 0.307
155 | AATAGATG | -0.118
156 | AAGTCGGG | 0.153
157 | AATGGGGC | -0.188
158 | AAGTCCAT | -0.00211
159 | AGTACGGG | -0.028
160 | CGGGCCGC | 0.263
161 | GCAGCTTA | -0.171
162 | ATAACGCA | 0.0362
163 | GAGCCGCA | -0.0121
164 | AAGTCCGC | 0.427
165 | GCTTTTAC | 0.14
166 | CATAAGAC | 0.0262
167 | CCACTTTA | -0.00297
168 | AACCTATC | -0.00501
169 | CCCCGGTA | 0.334
170 | CCCGGGCG | 0.383
171 | GGCCCGAA | 0.384
172 | CCGGTAAC | 0.36
173 | AATCGCAC | -0.23
174 | ACGGCCTG | -0.0121
175 | CCGATATC | 0.458

Row | Sequence | PBM E-score
176 | AGTCCGCC | 0.292
177 | ACGGCGGA | 0.273
178 | CCTAAAAA | 0.00566
179 | ACCGGGTC | 0.194
180 | TAATCGGA | 0.317
181 | GAAATCGC | 0.196
182 | TGGGACCA | -0.19
183 | CGGCAATC | 0.284
184 | ATGTACGA | 0.105
185 | CCGAAGTA | 0.365
186 | ACGTACTG | -0.144
187 | CAGGGGAG | -0.137
188 | AGGGATGA | -0.133
189 | ACTCCGCC | 0.306
190 | ACTTCCGC | 0.249
191 | CGGAAATC | 0.352
192 | GGGAGATA | 0.268
193 | AACCCCGT | 0.329
194 | ACACCGGT | 0.359
195 | ACGGACCA | 0.344
196 | ACTCCTGG | -0.171
197 | CTCCGACA | 0.291
198 | AATCCGAA | 0.366
199 | CCGAAACG | 0.377
200 | CAGCGGAG | 0.245

Row | Sequence | PBM E-score
201 | ATACCGAT | 0.288
202 | GGTAAATA | 0.0374
203 | CCCGAAAG | 0.298
204 | GAACTGCC | -0.0156
205 | AGTTTCTA | -0.167
206 | ATTCGGCG | 0.278
207 | TATCCAGA | -0.0797
208 | GACGGACC | 0.285
209 | GTACGGAA | 0.28
210 | ATCCGAGC | 0.356
211 | AATCCGTA | 0.219
212 | AGACGGCA | -0.0262
213 | GAGGAGAC | -0.0943
214 | ATCCGCCG | 0.375
215 | ATCCGAAT | 0.403
216 | CTTGTCTC | -0.073
217 | GCATCGGC | 0.225
218 | GCCGGCCA | 0.284
219 | AACCCCGA | 0.456
220 | AACGGCCT | 0.074
221 | AGACTGAT | -0.159
222 | CATCGGAA | 0.297
